Measurements reported in PubChem BioAssay (NCI).
The panel holds about 83,000 compounds, 20% with a hit somewhere; the sample as a whole holds those more often.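 Single-dose data. Exposure time 48 hours. Values below 10 considered active.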 Unmarked numbers belong to inactive results. Calls of active or inactive are those of the source.

Assays:
Experiment in all cases: NCI-60 one-dose screen, 48 h (100 = growth as untreated, 0 = no growth, -100 = all killed)
Settings in all cases: 10 µM unless noted
[1] = system: NCI-H23 lung
[2] = system: NCI-H226 lung
[3] = system: NCI-H322M lung
[4] = system: HOP-62 NSCLC
[5] = system: NCI-H460 lung
[6] = system: HOP-92 NSCLC
[7] = system: NCI-H522 lung
[8] = system: A549/ATCC NSCLC
[9] = system: 786-0 renal
[10] = system: COLO 205 colon
[11] = system: DU-145 prostate
[12] = system: K-562 leukemia
[13] = system: MALME-3M melanoma
[14] = system: MDA-MB-231 breast
[15] = system: SF-268 CNS
[16] = system: SF-295 CNS
[17] = system: SF-539 CNS
[18] = system: UACC-257 melanoma
[19] = system: M14 melanoma

`Clc1cc(Cl)cc(N2N=C(c3cccc(Nc4ccncc4)c3)CC2c2ccc3c(c2)OCO3)c1` (stereo unspecified) showed a growth [1] of 80.1%, a growth [2] of 83.9% and a growth [3] of 68.3%. The growth [4] was -31.2% (active), the growth [5] was -90.2% (active) and the growth [6] was 57.9%. The growth [7] was -5.89% (active), the growth [8] was 15.2% and the growth [9] was 91.7%. For the same compound, the growth [10] was -47.5% (active), the growth [11] was 28.9% and the growth [12] was 3.33% (active). For the same compound, the growth [13] was -40.2% (active), the growth [14] was 33.1% and the growth [15] was 72.1%. The growth [16] was 40.7%, the growth [17] was 83.3% and the growth [18] was 51.2%. It also gave a growth [19] of 85.3%.
`COc1nc(N)nc(-n2c(-c3ccc(C)cc3)nc3ccccc32)c1NCc1ccc(C)cc1` was tested, and the growth [1] was 95.6%, the growth [2] was 89% and the growth [3] was 90.2%. It also gave a growth [4] of 86.5%, a growth [5] of 105% and a growth [6] of 78.2%. For the same compound, the growth [7] was 79.9%, the growth [8] was 78.4% and the growth [9] was 90.3%. It also gave a growth [10] of 108%, a growth [11] of 103% and a growth [12] of 87.2%. It also gave a growth [13] of 105%, a growth [14] of 80.4% and a growth [15] of 94.9%. The growth [16] was 92.8%, the growth [17] was 98.3% and the growth [18] was 100%. The growth [19] was 95.6%.
Compound `CC(=O)N1N=C(c2cccc(Nc3ccncc3)c2)CC1c1ccc2c(c1)OCO2` (stereo unspecified) has a growth [1] of 87.4%, a growth [2] of 94.6% and a growth [3] of 105%. It also gave a growth [4] of 89.4%, a growth [5] of 101% and a growth [6] of 72.1%. For the same compound, the growth [7] was 96.5%, the growth [8] was 93.9% and the growth [9] was -93.4% (active). For the same compound, the growth [10] was 84.3%, the growth [11] was 104% and the growth [12] was 27.4%. For the same compound, the growth [13] was 74.9%, the growth [14] was 86.9% and the growth [15] was 91.8%. The growth [16] was 89.9%, the growth [17] was 77.9% and the growth [18] was 100%. The growth [19] was -69.4% (active).
For `O=C(NCCc1ccccn1)OCc1nc2nc(Cl)nc(N3CCOCC3)c2[nH]1`, the growth [1] was 37.6%, the growth [2] was -53.2% (active) and the growth [3] was 43.9%. The growth [4] was 27.3%, the growth [5] was 3.35% (active) and the growth [6] was 22.4%. The growth [7] was -34.4% (active), the growth [8] was 43.5% and the growth [9] was 13.9%. For the same compound, the growth [10] was 17.2%, the growth [11] was 12% and the growth [12] was 0.32% (active). For the same compound, the growth [13] was 67.8%, the growth [14] was 28.5% and the growth [15] was 24.3%. For the same compound, the growth [16] was 91.4%, the growth [17] was -13.4% (active) and the growth [18] was 30.6%. For the same compound, the growth [19] was 4.12% (active).
For `O=C(O)C(/C=C/c1ccco1)=N\Nc1nc(-c2ccc(Cl)cc2)cs1`, the growth [1] was 57.7%, the growth [2] was 84% and the growth [3] was 68.5%. For the same compound, the growth [4] was 46.4%, the growth [5] was 37.6% and the growth [6] was 51.8%. It also gave a growth [7] of 39.4%, a growth [8] of 51.4% and a growth [9] of 51.8%. For the same compound, the growth [10] was 94.6%, the growth [11] was 70.1% and the growth [12] was 65.7%. It also gave a growth [13] of 79%, a growth [14] of 84.8% and a growth [15] of 50.9%. It also gave a growth [16] of 27.8%, a growth [17] of 43.4% and a growth [18] of 72.2%. It also gave a growth [19] of 43.7%.
With `O=C(Nc1ccc(Cl)cc1)Nc1ccc(Cl)c(Cl)c1` the growth [1] was -54.2% (active), the growth [2] was 16.3% and the growth [3] was 23.7%. The growth [4] was 40.8%, the growth [5] was -9.05% (active) and the growth [6] was 4.68% (active). The growth [7] was 0.643% (active), the growth [8] was 12.6% and the growth [9] was 39.1%. For the same compound, the growth [10] was -2.8% (active), the growth [11] was 10.7% and the growth [12] was 4.12% (active). For the same compound, the growth [13] was -1.33% (active), the growth [14] was 37.6% and the growth [15] was 36.1%. For the same compound, the growth [16] was -50.7% (active), the growth [17] was -19.2% (active) and the growth [18] was 43%. The growth [19] was 22.8%.
`Fc1ccccc1CSc1ncnc2nc[nH]c12` was tested, and the growth [1] was 110%, the growth [2] was 109% and the growth [3] was 131%. For the same compound, the growth [4] was 93.4%, the growth [5] was 97.8% and the growth [6] was 122%. For the same compound, the growth [7] was 54%, the growth [8] was 104% and the growth [9] was 106%. The growth [10] was 103%, the growth [11] was 120% and the growth [12] was 99.6%. It also gave a growth [13] of 129%, a growth [14] of 106% and a growth [15] of 109%. The growth [16] was 107%, the growth [17] was 89.6% and the growth [18] was 61.3%. It also gave a growth [19] of 108%.
`COc1cc(C2CC(c3cccc(Nc4ccncc4)c3)=NN2c2ccccc2)cc(OC)c1OC` (stereo unspecified) was tested, and the growth [1] was 90%, the growth [2] was 96% and the growth [3] was 80.1%. For the same compound, the growth [4] was 59.6%, the growth [5] was 4.66% (active) and the growth [6] was 28.1%. The growth [7] was 77.3%, the growth [8] was 44.9% and the growth [9] was 69.1%. For the same compound, the growth [10] was -52.5% (active), the growth [11] was 45.4% and the growth [12] was 0.38% (active). For the same compound, the growth [13] was -77.7% (active), the growth [14] was 63.4% and the growth [15] was 64.7%. For the same compound, the growth [16] was 58.6%, the growth [17] was 76.9% and the growth [18] was -13.8% (active). The growth [19] was 58.9%.
For `COc1ccncc1C#Cc1cncc(C(=O)Nc2ccc(CN3CCN(C)CC3)c(C(F)(F)F)c2)c1`, the growth [1] was 28%, the growth [2] was 3.6% (active) and the growth [3] was 37.3%. The growth [4] was 38.9%, the growth [5] was 8.17% (active) and the growth [6] was -2.19% (active). For the same compound, the growth [7] was 30.9%, the growth [8] was 36.9% and the growth [9] was 46.9%. For the same compound, the growth [10] was 4.09% (active), the growth [11] was 35.4% and the growth [12] was 5.84% (active). The growth [13] was -28% (active), the growth [14] was 9.91% (active) and the growth [15] was 39.8%. For the same compound, the growth [16] was 49.7%, the growth [17] was 1.56% (active) and the growth [18] was 46.5%. For the same compound, the growth [19] was -3.19% (active).
